Assay outcomes: PubChem BioAssay, National Center for Advancing Translational Sciences (NCATS)
Rows were chosen to be rich in hits. Some 9.2% of all compounds tested hit in one or more screens of this group.
SMN2 splice up: qHTS Assay for Enhancers of SMN2 Splice Variant Expression | AID 1458, 2008 | HEK293 SMN2-luciferase splicing reporter, luminescence, 30-36 h | Potency, µM (series often up to 46.1 µM), for the others: top-dose activity change, positive = activation, usual class: activators | hit rate 2.8% among 210,000; also: % of control where 0% means no effect; nearly all actives have a fitted effect of over 55% in size
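qHTS luciferase splicing reporter: luminescence rises when SMN2 exon 7 is included in transfected HEK293 cells. Compound exposure lasted 30-36 h at 37C, with 4.5 mM final sodium butyrate as control, followed by a ONE-Glo read.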
ELG1 DNA repair: qHTS screen for small molecules that inhibit ELG1-dependent DNA repair in human embryonic kidney (HEK293T) cells expressing luciferase-tagged ELG1; HEK293T ELG1-luciferase reporter, luminescence, 16 h; DNA damage induced by 5-fluorouridine; AID 504467, 2011; Potency, µM (highest dose often 46.1 µM), inactives show at the top dose activity change, negative = inhibition, most hits filed as inhibitors; hit rate 2.3% among 330,000; also: % is scaled to controls: 0 for no effect and ±100 for the full control effect; nearly all actives have a fitted effect of over 55% in size
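Step one: seed 2,000 cells per well. Step two: pin-transfer compound or DMSO alongside 5-fluorouridine. Step three: incubate 16 hr, 37 °C, 5% CO2. Step four: add ONE-Glo, wait 30 min, read luminescence.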
Rab9 promoter act: qHTS Assay for Rab9 Promoter Activators | AID 485297, 2010 | hit rate 2.8% among 320,000 | Huh7 Rab9 promoter-luciferase reporter, luminescence, 24 h | Potency, µM (doses to about 9.22 µM), for inactives: at the highest dose activation, negative = inhibition, usual class: activators; also: % of control where 0% means no effect; nearly all actives have a fitted effect of over 60% in size
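Luciferase signal after 10 min detection reagent at ambient indicates Rab9 promoter upregulation; stably transfected Huh7 cells were treated 24 h with compound in DMSO at 37 °C, 5% CO2.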
NPC1 prom act: qHTS Assay for NPC1 Promoter Activators | Potency, µM (highest dose often 9.22 µM), without a hit: at the top dose activation, actives largely listed as activators | hit rate 2.4% among 320,000 | Huh7 NPC1 promoter luciferase reporter, 24 h | AID 485313, 2010; also: % of control where 0% means no effect; nearly all actives have a fitted effect of over 60% in size
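Luciferase expression driven by the NPC1 promoter was measured in stably transfected Huh7 cells after a 24 h compound incubation, using a luciferase reagent and a luminescence read.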
ELG1 genotoxic: qHTS screen for small molecules that induce genotoxicity in human embryonic kidney (HEK293T) cells expressing luciferase-tagged ELG1; HEK293T ELG1-luciferase reporter, luminescence, 16 h; Potency, µM (titrated, usually from 46 µM), for inactives: at the highest dose activity change, positive = activation, most hits filed as activators; hit rate 1.3% among 330,000; also: % of control where 0% means no effect; nearly all actives have a fitted effect of over 60% in size
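ELG1-luciferase HEK293T cells, 2,000/well; compound pinned in; 16 hr, 37 °C, 5% CO2; ONE-Glo, 30 min RT; luminescence on CCD imager.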
FLuc counter: qHTS profiling assay for firefly luciferase inhibitor/activator using purifed enzyme and Km concentrations of substrates (counterscreen for miR-21 project) | purified FLuc, Km substrates, luminescence inhibition | Potency, µM (doses to about 57.5 µM), without a hit: at the highest dose activity change, negative = inhibition, usual class: inhibitors | hit rate 6.9% among 360,000 | AID 588342, 2011 | Luciferin 4-monooxygenase (Photinus pyralis), P08659;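 also: plate controls were vehicle for no effect and reference inhibitor for full effect; nearly all actives have a fitted effect of over 55% in size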
Target sequence (P08659 whole entry, looked up): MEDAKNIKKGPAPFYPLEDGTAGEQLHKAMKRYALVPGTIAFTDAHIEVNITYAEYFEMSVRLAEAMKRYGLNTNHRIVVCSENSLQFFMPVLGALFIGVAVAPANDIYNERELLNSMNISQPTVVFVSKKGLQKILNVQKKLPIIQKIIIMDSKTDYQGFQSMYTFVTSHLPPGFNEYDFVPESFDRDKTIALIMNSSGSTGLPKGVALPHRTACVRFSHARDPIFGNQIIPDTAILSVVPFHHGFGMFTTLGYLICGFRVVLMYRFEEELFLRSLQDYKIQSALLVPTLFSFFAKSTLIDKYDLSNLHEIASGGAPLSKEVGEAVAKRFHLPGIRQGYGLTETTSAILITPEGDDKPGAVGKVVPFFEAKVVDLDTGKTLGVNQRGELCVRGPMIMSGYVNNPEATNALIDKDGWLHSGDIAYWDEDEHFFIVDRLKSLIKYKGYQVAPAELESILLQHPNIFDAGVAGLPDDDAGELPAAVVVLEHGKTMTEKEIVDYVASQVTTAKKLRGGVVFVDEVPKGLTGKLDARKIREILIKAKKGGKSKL
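Purified P. pyralis luciferase (10nM final) with 10uM D-luciferin and 10uM ATP (Km levels) in 50mM Tris acetate pH 7.5, 10mM Mg acetate, 0.01% Tween-20, 0.05% BSA; qHTS 6-point titration, ~60 µM downward; luminescence read.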
Numbers without * were called inactive; u = inconclusive; x = no result shown; [ ] = another dose, or the depositor's remark. Calls follow the shape of the dose curve; as a rule, active = well fitted curve in the direction sought with a large enough effect; inconclusive = small, poorly fitted or top-dose-only effect, or another doubt; inactive = no such curve, though single readings can be large; an effect the other way counts as inactive or inconclusive. Potency is read from the fitted curve at half-maximal effect.

SMILES | SMN2 splice up | ELG1 DNA repair | Rab9 promoter act | NPC1 prom act | ELG1 genotoxic | FLuc counter
CCOc1ccc(-c2nn(-c3ccccc3)cc2C2NC(=O)NC(C)=C2C(=O)OC(C)C)cc1 (centres undefined) | -24% | x | x | x | x | -19%
COc1ccccc1NC(=O)N1CC=C(c2c[nH]c3ccccc23)CC1 | -4% | x | x | x | x | -3%
CSc1ccc(/C=N/n2c(C)cc(C)cc2=O)cc1 | u | u | 2.8µM* | u | 10µM* | 15µM*
CCOc1ccc2nc(SCC3CC3(Cl)Cl)[nH]c2c1 (centres undefined) | x | u | 3.2µM* | 2.5µM* | u | 7.6µM*
COc1ccc(CCNc2nc(-c3sc(N)nc3C)cs2)cc1OC | -3% | u | -3% | -1% | -6% | u
O=C(COC(=O)c1c(F)cccc1Cl)NC(=O)Nc1ccc2c(c1)OCCO2 | x | u | 0% | 0% | 11% | -26%
O=C(Nc1ccccc1)c1cccc(N2CCCS2(=O)=O)c1 | x | x | x | x | x | -16%
COc1ccc(NC(=O)c2ccc([N+](=O)[O-])o2)cc1 | x | u | 25% | 23% | u | u
COc1c(C(=O)Nc2nnc(C3CC3)s2)csc1Cl | x | u | 4µM* | 4.5µM* | u | u
O=C(COc1ccc2ccccc2c1Br)NC(=S)Nc1cccc(CO)c1 | u | u | u | u | 21µM* | 8.5µM*
Cc1cc(C)c[n+](C(C)C(=O)c2ccc(Cl)cc2)c1 (centres undefined) | x | 1% | 1% | -5% | -3% | 0%
CCC(Sc1nc2cc3c(cc2c(=O)n1CCCC(=O)NCc1ccc2c(c1)OCO2)OCO3)C(=O)NCCCOC (centres undefined) | x | x | x | x | x | 4%
O=C(CSc1ccccc1)Nc1ccc2sccc2c1 | x | u | 19% | 19% | 13% | u
Cc1ccc2nc(N/N=C\c3ccc([N+](=O)[O-])o3)nc(-c3ccccc3)c2c1 | -27% | 21µM* | 3% | 0% | -19% | 7.6µM*
c1csc(Cc2nn3c(-c4ccncc4)nnc3s2)c1 | -5% | 10µM* | -5% | 9% | -19% | 5%
Cn1c(=O)c2c(nc(Br)n2CC(=O)C23CC4CC(CC(C4)C2)C3)n(C)c1=O | -17% | 15µM* | -2% | 13% | -2% | 4%
CCNS(=O)(=O)c1ccc(NC(=O)Nc2cc(C)ccc2OC)cc1 | x | u | -3% | -1% | 1% | u
Cc1cc(Br)cc(Cl)c1OC(=O)c1ccncc1 | x | 1% | 0% | -3% | 0% | -3%
COc1ccc(CCNC(=O)COC(=O)Cn2cnc3c2c(=O)n(C)c(=O)n3C)cc1 | x | 17% | 2% | 0% | -3% | 2%
Cc1ccc(C(=O)Nc2ccc(C(=O)N3CCCCC3)cc2)o1 | x | u | u | u | u | 24µM*
CCCCc1c(C)nc2cc(-c3ccco3)[nH]n2c1=O | x | u | u | u | u | 12µM*
COc1cc(/C=C2\SC(N)=NC2=O)ccc1OCC(=O)Nc1ccccc1C | x | 6% | -5% | -8% | u | 2%
CCOc1ccc2c(c1)C(c1ccccc1)=NNC(c1ccccc1)=N2 | -3% | 13µM* | -3% | 2% | -3% | -4%
CCCOc1ccc(C(=O)N2CCCc3ccccc32)cc1 | 8% | 2% | 0% | 7% | 30% | -5%
Cc1ccc(N(CC(=O)N2CCN(c3cc(C)ccc3C)CC2)S(=O)(=O)c2c(C)nn(C)c2C)cc1 | -17% | x | x | x | x | -8%
SMILES | SMN2 splice up | ELG1 DNA repair | Rab9 promoter act | NPC1 prom act | ELG1 genotoxic | FLuc counter
O=C(N/N=C/c1ccc2c(c1)OCO2)c1ccc2c(c1)OCO2 | x | u | 2.5µM* | 2.2µM* | -4% | u
COc1ccc(NC(=O)COC(=O)c2cccc(S(=O)(=O)N(C)C)c2)cc1 | -8% | 0% | -3% | 1% | 1% | -1%
O=C(CSc1nnc2[nH]c(=O)cc(-c3ccccc3)n12)Nc1cc(C(F)(F)F)ccc1Cl | x | x | x | x | x | 0.21µM*
COc1ccc(N(CC(=O)N2CCCCC2)S(=O)(=O)c2ccc(OC)c(OC)c2)cc1 | 2% | x | x | x | x | -11%
CCOc1cccc(NC(=O)/C(C#N)=C/c2cccnc2)c1 | x | -3% | -1% | -6% | 0% | 17µM*
Nc1ncnc2c1ncn2[C@@H]1O[C@H](CN2CCCS2(=O)=O)[C@@H](O)[C@H]1O | x | -1% | x | x | 0% | x
Cc1nc2ccccc2c2oc(C(=O)N3CCN(C4CCCCC4)CC3)cc12 | -53% | 7.3µM* | -15% | -6% | -4% | 2%
COc1cccc(C(CNC(=O)C2CCN(C(=O)Nc3ccccc3)CC2)N(C)C)c1 (centres undefined) | x | u | 18% | 0% | 5% | x
O=C(CSc1nnc(Cc2ccccc2)o1)c1ccccc1 | 5% | u | 5% | 13% | u | u
O=C(COC(=O)C12CC3CC(CC(C3)C1)C2)NCCCc1ccccc1 | u | 2% | -1% | -6% | 1% | 3%
O=C(CC1N=C2c3ccccc3N=C(SCc3ccccc3F)N2C1=O)NCc1ccc2c(c1)OCO2 (centres undefined) | x | x | x | x | x | -10%
CCCNC(=S)Nc1ccc(F)cc1F | x | 16µM* | 1% | -1% | -8% | 0%
CC(C)(C)c1ccc(C(=O)Nc2nnc(C3=COCCO3)o2)cc1 | x | 11% | -2% | -3% | -3% | 21µM*
CC(C)(C)OC(=O)N1CCC(c2c(C(=O)N3CCCCC3)cnn2-c2ccccc2Cl)CC1 | x | x | x | x | x | 5%
CCOc1ccccc1CNC(=O)c1cc2c(=O)n(Cc3ccccc3)ccc2nc1C | x | x | x | x | x | -10%
O=C(CCc1ccccc1)Nc1ccc2c(c1)OCCO2 | 13µM* | u | 1.8µM* | 3.2µM* | u | 6µM*
Cc1nnc(SCC2=C(C(=O)O)N3C(=O)[C@@H](NC(=O)Cn4cnnn4)[C@@H]3SC2)s1 | 2%[20.6 µM] | x | x | x | x | x
O=C(N/N=C/c1cccnc1)c1ccc2c(c1)OCO2 | x | u | u | u | u | 8.5µM*
C=CCNC(=O)c1c(Br)cnn1-c1ccc(C)cc1 | x | u | 2.5µM* | 2.5µM* | u | 19µM*
CCCc1ccc(C(=O)Cn2nc(C(=O)O)c3ccccc3c2=O)cc1 | -4% | 2% | 0% | -1% | 0% | u
C=CCOn1c(C)c(C(C)=O)c2c3nonc3ccc21 | -36% | 10µM* | -6% | 0% | -10% | -3%
CCOc1ccccc1CNC(=O)Cn1nc(C)c2nn(-c3ccc(Cl)cc3)c(C)c2c1=O | x | x | x | x | x | 3%
CCCCOC(=O)Oc1ccc2c(=O)c(Oc3cccc(C)c3)coc2c1 | 13µM* | u | 20% | 9% | 25% | -15%
CCOc1ncccc1C(=O)OCc1cc(=O)oc2c(C)c(C)ccc12 | -5% | -2% | -6% | -2% | 0% | 3µM*
CCn1c(SCC(=O)N2CCN(c3ccccc3)CC2)nnc1-c1c[nH]c2ccccc12 | -75% | 13µM* | -7% | -4% | -10% | 0%
Cc1c(C(=O)N2CCOCC2)oc2c1-c1nn(CC(=O)NCc3cccc(Cl)c3)cc1CC2 | x | x | x | x | x | -11%
